Reference: PubChem BioAssay AID1963316 (National Center for Advancing Translational Sciences (NCATS), 2024)
Records with an inconclusive call do not appear. A number with no mark means an inactive call. The source made the active and inactive calls. Calls follow the shape of the full dose curve.

These compounds were tested against Tyrosine-protein kinase ABL1 (Homo sapiens) (UniProt P00519) (assay: ABL1 kinase (ABL1-N-HiBiT) SDR gain of signal screen - plus ATP). Settings: purified ABL1-N-HiBiT enzyme, HiBiT luminescence with 50 uM ATP, 30 min; series mostly up to 57.5 µM; signal gain, positive = increase: at the top concentration.
Source text: National Center for Advancing Translational Sciences (NCATS),
National Institute of Health (NIH), Maryland
Discovery and optimization of novel protein-binding ligands underlies many of the methods and applications of biology, drug discovery, clinical diagnostics, and environmental toxicology. Assays for detecting the interaction of, for example, a molecule with a macromolecular target also referred to here as the target of interest (TOI) is dependent on a compatible output technology. Depending on the nature and knowledge surrounding the TOI, whether a receptor, enzyme, regulatory subunit or scaffold, or a sequence-defined nucleic acid folded into a complex tertiary structure, assay strategies can vary widely.
Here we exploit ligand-biased changes in the structural dynamics of the target protein to control reporter alpha complementation allowing a non-competitive, non-functional, non-separation measure of ligand-target interaction.
Secondly, we show the specificity and sensitivity of the SDR for the Abelson tyrosine kinase (ABL1) compared to the serine/threonine protein kinase A, using an enriched chemical library of 128 compounds selected, in part, for activity annotated with ABL1 kinase activity using the Pharos database (3).
(1) A. S. Dixon et al., NanoLuc Complementation Reporter Optimized for Accurate Measurement of Protein Interactions in Cells. ACS Chem Biol 11, 400-408 (2016).
Chemistry & Biology, 19, 1060 - 1072 (2012).
(3) K. J. Kelleher et al., Pharos 2023: an integrated resource for the understudied human proteome. Nucleic Acids Res 51, D1405-D1416 (2023).
PROTOCOL TABLE (as described by Inglese J, Shamu CE and Guy RK. 2007)
SEQUENCE No. (e.g., 1, 2, 3, etc.); […] (e.g., C. elegans, Compounds, Incubation, Read, etc.); VALUE and DESCRIPTION.
1. Reagent. Dispense 4 uL ABL1-N-HiBiT enzyme per well at a final enzyme concentration of 10 nM in buffer with 50 uM ATP (SDR assay) into columns 2-48 of four replicate Greiner 1536-well white, solid bottom high base, medium plates per assay. Dispense respective buffer without enzyme at 4 uL/well in column 1 of assay plates using BioRaptr 2.
2. Compounds. Library compounds added at 23 nL/well by pin transfer. DMSO neutral control and imatinib positive control added at 25 nL/well, transfer by Mosquito dispenser.
3. Incubation. Incubate enzyme and compounds at room temperature for 30 min, protected from light.
4. Reagent. (SDR assay) Add 3 uL/well of Nano-Glo HiBiT reagent (Promega) to assay plates with ATP.
5. Incubation. (SDR assay) Incubate enzyme solution and HiBiT reagent at room temperature for 10 min, protect from light.
6. Detector. (SDR assay) Luminescence measured using CCD-based camera (ViewLux) with settings as follows: Exposure, 1 sec; Gain, High; Speed, Slow; Binning, 2X.
Inglese J, Shamu CE and Guy RK, Reporting data from high throughput screening of small molecule libraries, Nature Chemical Biology, 2007, 3(8): 438-441. doi.org/10.1038/nchembio0807-438.

Sequence of Tyrosine-protein kinase ABL1 (Homo sapiens) (P00519 whole entry, looked up): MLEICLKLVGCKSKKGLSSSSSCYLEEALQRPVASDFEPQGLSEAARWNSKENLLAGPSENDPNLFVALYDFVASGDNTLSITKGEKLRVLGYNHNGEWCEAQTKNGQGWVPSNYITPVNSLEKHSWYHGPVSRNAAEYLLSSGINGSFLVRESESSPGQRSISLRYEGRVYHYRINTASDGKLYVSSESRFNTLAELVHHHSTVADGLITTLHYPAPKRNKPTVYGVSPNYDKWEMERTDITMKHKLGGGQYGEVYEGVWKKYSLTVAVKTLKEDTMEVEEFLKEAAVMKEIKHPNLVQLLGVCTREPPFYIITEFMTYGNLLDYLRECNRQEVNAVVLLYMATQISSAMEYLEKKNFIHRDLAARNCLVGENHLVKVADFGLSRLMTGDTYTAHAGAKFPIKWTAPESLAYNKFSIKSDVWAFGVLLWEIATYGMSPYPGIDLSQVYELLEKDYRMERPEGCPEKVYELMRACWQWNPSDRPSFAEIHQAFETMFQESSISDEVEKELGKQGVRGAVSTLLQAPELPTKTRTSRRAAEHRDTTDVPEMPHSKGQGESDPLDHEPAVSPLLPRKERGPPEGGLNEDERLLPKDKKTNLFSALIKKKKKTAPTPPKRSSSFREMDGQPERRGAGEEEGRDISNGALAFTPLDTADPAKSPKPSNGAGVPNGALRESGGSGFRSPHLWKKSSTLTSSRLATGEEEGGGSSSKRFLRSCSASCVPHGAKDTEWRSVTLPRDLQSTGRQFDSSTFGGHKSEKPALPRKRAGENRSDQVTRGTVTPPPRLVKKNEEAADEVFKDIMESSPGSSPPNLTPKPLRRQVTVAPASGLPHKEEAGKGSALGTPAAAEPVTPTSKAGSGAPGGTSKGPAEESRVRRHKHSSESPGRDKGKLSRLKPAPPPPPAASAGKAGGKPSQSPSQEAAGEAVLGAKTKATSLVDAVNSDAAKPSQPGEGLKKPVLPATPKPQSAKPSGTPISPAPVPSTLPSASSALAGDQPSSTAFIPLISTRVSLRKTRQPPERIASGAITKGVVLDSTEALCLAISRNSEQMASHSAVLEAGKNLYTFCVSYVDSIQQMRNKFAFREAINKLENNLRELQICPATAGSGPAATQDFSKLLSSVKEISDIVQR

Compound	Potency	signal gain, positive = increase [%]
COc1cc2ncnc(Oc3cccc(NC(=O)Nc4cc(C(C)(C)C(F)(F)F)on4)c3)c2cc1OC	1410 nM (active)	–
CC[C@@](C)(Nc1ccnc(-c2c[nH]c3ncccc23)n1)C(=O)NCC(F)(F)F	11200 nM (active)	–
Cc1sc2c(c1C)C(c1ccc(Cl)cc1)=N[C@@H](CC(=O)Nc1ccc(OCCOCCOCCOCCNc3cccc4c3C(=O)N(C3CCC(=O)NC3=O)C4=O)cc1)c1nnc(C)n1-2 (stereo not given in full)	–	-1.19
COc1ccc(-n2c(C)c([N+](=O)[O-])c3ccc(O)cc32)cc1	–	-0.535
O=C1CCC(N2C(=O)c3ccccc3C2=O)C(=O)N1 (stereo not given)	–	-4.35
CCn1c(=O)c(-c2ccc(Cl)cc2Cl)cc2cnc(Nc3ccc(N4CCNCC4)c(F)c3)nc21	–	10.2
N#Cc1cccc(-c2c[nH]c3ncnc(N4CCOCC4)c23)c1	–	3.34
O=C(Nc1ccc(OC(F)(F)F)cc1)c1sccc1NCc1ccnc2ccccc12	–	1.19
C=CC(=O)N1CCC(Oc2cc3c(Nc4ccc(Cl)c(Cl)c4F)ncnc3cc2OC)CC1	–	5.97
Cc1cc(F)ccc1-c1nc(NCCN=C(N)NC#N)nc2c1ccc(=O)n2-c1c(F)cccc1F	–	-4.79
C[C@@H]1CCNC(=O)c2cc3ccc(C(=O)Nc4nc5ccccc5n4CCCN(C)C)cc3n21	–	4.51
Cc1cc(C)c(/C=C2\C(=O)Nc3ccccc32)[nH]1	–	-14.8
CCCCCCCCCCCCc1ccc(S(=O)(=O)Nc2nncs2)cc1	–	-3.86
COc1cc(N2CCC(O)CC2)ccc1Nc1nc(Nc2ccccc2S(=O)(=O)C(C)C)c2[nH]cnc2n1	–	9.23
C[C@@H]1CN(CC(=O)Nc2ccc3c(c2)Cc2cccc(-c4cc(=O)cc(N5CCOCC5)o4)c2S3)C[C@H](C)O1	–	-5.71
CCN1C(=O)CNc2ncc(-c3ccc(-c4ncn[nH]4)nc3C)nc21	–	3.79
O=C(NOCC(O)CO)c1cc(Br)c(F)c(F)c1Nc1ccc(I)cc1F (stereo not given)	–	-8.89
CN1CCN(CCCNc2ncc(Cl)c(-c3cc4c(C(=O)NC5CC5)cccc4s3)n2)CC1	–	1.32
CN1CCN(CCOc2cc(OC3CCOCC3)c3c(Nc4c(Cl)ccc5c4OCO5)ncnc3c2)CC1	83.9 nM (active)	–
CN1CCN(c2ccc(Nc3ncc4cc(C#N)c(=O)n(C5CCCC5)c4n3)cc2)CC1	–	-21.5

Compound	Potency	signal gain, positive = increase [%]
Cc1ccc(C(=O)Nc2ccc(CN3CCN(C)CC3)c(C(F)(F)F)c2)cc1C#Cc1cnc2[nH]ncc2c1	15.8 nM (active)	–
COc1ccc(S(=O)(=O)N(C(C)=O)c2ccccc2/C=C/c2cc[n+]([O-])cc2)cc1	–	-0.277
N#Cc1ccc2ncnc(NCCc3ccccc3)c2c1	–	1.28
CC(C)(NS(=O)(=O)c1ccc2c(Cl)cnc(N=C(N)N)c2c1)C(=O)O	–	-4.64
Cc1ccccc1-n1c([C@H](C)Nc2nc(N)nc3nc[nH]c23)nc2cccc(C)c2c1=O	–	-3.12
COc1ccccc1-c1c[nH]c2ncc(-c3cncc(C(=O)N(C)C)c3)cc12	19.9 nM (active)	–
CCn1nc(C2CCN(C(=O)CCO)CC2)nc1-c1cnc(N)c(-c2nnc(C(C)(C)C)o2)n1	–	5.36
FC(F)(F)c1ccc(/C=C/c2nc(COc3ccc(CCCCn4ccnn4)cc3)co2)cc1	–	1.31
O=C1C(c2c(O)[nH]c3ccccc23)=Nc2ccccc21	–	0.117
Cc1c(Cl)cccc1S(=O)(=O)Nc1nc(NCCc2ccccc2)nc2c1CN(Cc1ccccc1)CC2	–	-8.84
CCNC(=O)Nc1ccc(-c2nc3c(c(N4CCOC[C@@H]4C)n2)CCN(c2ncccn2)C3)cc1	–	-2.51
COc1cc(N2CCN(C)CC2)ccc1Nc1nc(N)c(C(=O)c2c(Cl)cccc2Cl)s1	–	-8.77
CNC(=O)c1ccccc1Nc1nc(Nc2ccc(N3CCOCC3)cc2OC)ncc1Cl	–	8.36
CO[C@H]1/C=C/O[C@@]2(C)Oc3c(C)c(O)c4c(O)c(c(/C=N\N5CCN(C6CCCC6)CC5)c(O)c4c3C2=O)NC(=O)/C(C)=C\C=C\[C@H](C)[C@H](O)[C@@H](C)[C@@H](O)[C@@H](C)[C@H](OC(C)=O)[C@@H]1C	–	-27.9
C=CC(=O)Nc1cccc(Oc2nc(Nc3ccc(N4CCN(C)CC4)cc3OC)ncc2Cl)c1	–	0.255
CC(C)(C)n1nc(-c2cccc3ccccc23)c2c(N)ncnc21	–	7.72
O=c1cc(N2CCOCC2)nc2c3ccccc3ccn12	–	8.04
CC1(C)OCCn2c1nc1c(N3CCOCC3)nc(-c3cnc(N)nc3)nc12	–	12.9
Oc1ccc(-c2ccc(-c3cc(Nc4cccc(CNC5CC5)c4)n[nH]3)cc2)c(O)c1	–	14
Cc1[nH]nc2ncc(C(=O)N3CCC[C@H]3c3ccc(Cl)cc3)cc12	–	1.86
